From PubChem BioAssay
The source made the active and inactive calls.

Experiments:
[1] = test system: Human papillomavirus type 1a protein E7 (residues 44-93); assay: small molecules binding HPV E7 44-93 – biochemical, small-molecule microarray, residues 44-93, 635 nm fluorescence, primary screen (AID 1108); details: fluorescence 635 nm, higher = more signal;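 also: E7 fragment applied at 1 µg/mL in TBST for 1 h at 4 C; score combines spot fluorescence with its signal to noise ratio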
[2] = hepatitis C replication reporter changes, two-sided – Huh7 cells, luciferase reporter, HCV replication inhibitor project, primary screen (AID 1109); details: Huh7 HCV replicon luciferase reporter, 48 h; higher = more signal;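 also: huh7 hepatoma cells harbouring a luciferase neomycin HCV replicon reporter; luciferase luminescence as measure of HCV replicon replication; test concentration not given here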
[3] = molecular target: Left-right determination factor 2 (Homo sapiens) (UniProt O00292); assay: small molecules binding LEFTY2 protein – biochemical, small-molecule microarray, 635 nm fluorescence scan, primary screen (AID 1110); details: higher = more signal
Left-right determination factor 2 (Homo sapiens), sequence (O00292 whole entry, looked up): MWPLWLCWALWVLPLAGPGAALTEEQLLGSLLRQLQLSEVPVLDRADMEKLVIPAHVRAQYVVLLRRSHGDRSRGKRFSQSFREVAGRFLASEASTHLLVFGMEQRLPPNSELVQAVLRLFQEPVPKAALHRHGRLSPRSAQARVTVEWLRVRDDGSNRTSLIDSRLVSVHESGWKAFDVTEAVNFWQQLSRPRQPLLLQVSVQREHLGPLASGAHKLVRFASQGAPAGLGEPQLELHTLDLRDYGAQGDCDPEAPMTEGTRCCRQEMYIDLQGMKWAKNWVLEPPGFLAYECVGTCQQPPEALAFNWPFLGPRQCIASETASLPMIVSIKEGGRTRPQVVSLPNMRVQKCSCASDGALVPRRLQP

[4] = molecular target: Calmodulin-1 (Homo sapiens) (UniProt P0DP23); assay: small molecules binding calmodulin-1 with EGTA – biochemical, small-molecule microarray, Cy5-labelled CALM1, profiling panel (AID 1111); details: Cy5-CALM1 binding fluorescence, higher = more signal;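 also: labelled calmodulin applied in Tris saline Tween buffer holding calcium plus EGTA and DTT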
[5] = molecular target: Calmodulin-1 (Homo sapiens) (UniProt P0DP23); assay: small molecules binding Ca-loaded calmodulin-1 – biochemical, small-molecule microarray, Cy5-labelled CALM1, plus calcium, artefact control for SMM control-protein annotation, profiling panel (AID 1112); details: Cy5-CALM1 binding fluorescence, higher = more signal;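 also: score merges spot fluorescence with signal to noise from triplicate slides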
[6] = probe aWnt5a binding to arrayed compounds – biochemical, biotinylated probe, 635/667 nm fluorescence, primary screen (AID 1113); details: small-molecule microarray, higher = more signal;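 also: score merges 667 nm fluorescence intensity with signal-to-noise per printed feature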
[7] = probe aShh binding to arrayed compounds – biochemical, biotinylated probe, 635/667 nm fluorescence, primary screen (AID 1114); details: small-molecule microarray, higher = more signal;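 also: probe is biotin-labelled aShh protein from a stem cell growth factor screen; measures binding of labelled protein to compounds printed on the slide; score merges feature fluorescence at 667 nm with signal-to-noise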
[8] = probe aNog binding to arrayed compounds – biochemical, biotinylated probe, 635/667 nm fluorescence, primary screen (AID 1115); details: small-molecule microarray, higher = more signal;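 also: probe is biotinylated aNog protein used at 0.15 µg/mL for 1 h at 4 C; z-score combines 667 nm fluorescence of each spot with its signal to noise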
[9] = molecular target: Torsin-1A-interacting protein 1 (Homo sapiens) (UniProt Q5JTV8); assay: compound microarray binding of lysate hLAP1 – cell lysate, small-molecule microarray, COS7 lysate, 635/667 nm fluorescence, primary screen (AID 1116); details: 635 nm fluorescence, higher = more signal
Torsin-1A-interacting protein 1 (Homo sapiens), sequence (Q5JTV8 whole entry, looked up): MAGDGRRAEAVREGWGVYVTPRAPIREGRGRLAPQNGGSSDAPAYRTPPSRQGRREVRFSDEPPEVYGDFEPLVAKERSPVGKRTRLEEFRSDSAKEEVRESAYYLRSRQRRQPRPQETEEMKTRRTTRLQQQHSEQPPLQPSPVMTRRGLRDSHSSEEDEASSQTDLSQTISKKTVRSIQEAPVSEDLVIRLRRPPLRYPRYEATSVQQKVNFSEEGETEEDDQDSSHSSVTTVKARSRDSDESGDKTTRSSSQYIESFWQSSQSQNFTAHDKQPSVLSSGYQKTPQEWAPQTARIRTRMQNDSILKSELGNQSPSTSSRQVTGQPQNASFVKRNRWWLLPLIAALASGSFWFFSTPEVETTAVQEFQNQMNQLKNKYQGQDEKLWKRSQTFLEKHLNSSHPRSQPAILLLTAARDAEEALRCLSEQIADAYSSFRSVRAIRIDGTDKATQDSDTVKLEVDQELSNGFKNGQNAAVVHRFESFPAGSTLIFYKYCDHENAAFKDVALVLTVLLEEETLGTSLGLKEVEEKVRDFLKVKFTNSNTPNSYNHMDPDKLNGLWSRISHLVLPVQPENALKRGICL

[10] = molecular target: Alpha-bungarotoxin (Bungarus multicinctus) (UniProt P60615); assay: compounds binding labelled alpha-BTX control protein – biochemical, small-molecule microarray, Alexa647 label, 635/667 nm fluorescence, artefact control for SMM control protein annotation, profiling panel (AID 1117); details: alpha-BTX-A647 binding fluorescence, higher = more signal
Alpha-bungarotoxin (Bungarus multicinctus), sequence (P60615 whole entry, looked up): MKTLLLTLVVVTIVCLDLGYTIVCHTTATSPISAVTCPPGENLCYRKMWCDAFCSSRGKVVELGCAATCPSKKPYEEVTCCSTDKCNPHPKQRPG

Albumin (Bos taurus) = Albumin (Bos taurus) (UniProt P02769); assay: compounds binding labelled BSA control protein – biochemical, small-molecule microarray, Alexa647 label, 635/667 nm fluorescence, artefact control for SMM control protein annotation, profiling panel (AID 1118); details: BSA-A647 binding, fluorescence 635 nm, higher = more signal;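 also: score merges 667 nm emission intensity and signal-to-noise per printed compound spot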
Albumin (Bos taurus), sequence (P02769 whole entry, looked up): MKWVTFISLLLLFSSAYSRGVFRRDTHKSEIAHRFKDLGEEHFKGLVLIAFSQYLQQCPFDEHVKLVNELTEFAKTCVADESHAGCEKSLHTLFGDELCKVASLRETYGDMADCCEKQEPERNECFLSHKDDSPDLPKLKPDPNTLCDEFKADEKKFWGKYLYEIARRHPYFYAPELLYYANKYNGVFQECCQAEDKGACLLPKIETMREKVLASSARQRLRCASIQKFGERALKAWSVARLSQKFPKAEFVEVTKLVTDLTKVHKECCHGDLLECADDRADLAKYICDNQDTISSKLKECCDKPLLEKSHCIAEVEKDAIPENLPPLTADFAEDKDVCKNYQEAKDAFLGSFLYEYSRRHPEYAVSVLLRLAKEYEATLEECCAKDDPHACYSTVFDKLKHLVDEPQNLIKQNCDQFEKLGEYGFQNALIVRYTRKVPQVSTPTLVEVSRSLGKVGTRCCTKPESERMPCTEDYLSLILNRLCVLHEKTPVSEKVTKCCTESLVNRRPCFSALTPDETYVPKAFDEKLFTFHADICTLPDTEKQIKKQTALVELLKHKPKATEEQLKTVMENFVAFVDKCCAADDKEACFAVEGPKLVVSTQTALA

[11] = probe aXIP binding to arrayed compounds – biochemical, NeuroSMM set, 635/667 nm fluorescence, primary screen (AID 1119); details: small-molecule microarray, higher = more signal, called active from +8 up or from −8 down;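 also: probe is the protein aXip251-270 applied at 1 µg/mL to compound-printed slides; binding of probe to printed compounds measured as 667 nm fluorescence plus signal to noise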
[12] = probe aNOTCH3 binding on compound microarray – biochemical, small-molecule microarray, 635/667 nm fluorescence, primary screen (AID 1120); details: higher = more signal;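 also: probe is a biotin-tagged antibody raised against NOTCH3 rather than NOTCH3 protein; score merges spot fluorescence near 667 nm with spot signal to noise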
[13] = probe aNOTCH2 binding on compound microarray – biochemical, small-molecule microarray, 635/667 nm fluorescence, primary screen (AID 1121); details: higher = more signal;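 also: score merges feature fluorescence read at 667 nm with its signal to noise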
[14] = molecular target: Carbonic anhydrase 2 (Homo sapiens) (UniProt P00918); assay: compounds binding carbonic anhydrase 2 – biochemical, small-molecule microarray, Alexa647-labelled CAII, profiling panel (AID 1122); details: CAII-A647 binding fluorescence, higher = more signal
[15] = COS7 lysate on small-molecule microarray, probe aHis, 635 nm (AID 1123); details: COS7 cell lysate, fluorescence, higher = more signal;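 also: z-score combines 667nm fluorescence intensity with signal-to-noise per printed compound spot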
[16] = probe aLAP1 signal on lysate-treated microarray – cell lysate, small-molecule microarray, COS7 lysate, primary screen (AID 1124); details: probe aLAP1, fluorescence, higher = more signal;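 also: lysate comes from COS7 cells expressing LAP1 and is applied at 0.3 µg/mL; score merges spot fluorescence near 667 nm with signal-to-noise over triplicate slides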
Sam68 (KHDRBS1) = assay: compounds binding KHDRBS1 protein – biochemical, small-molecule microarray, 635 nm fluorescence, primary screen (AID 1125); details: higher = more signal;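 also: score merges 667 nm channel intensity with signal to noise over triplicate slides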
[17] = test system: Chordin-like protein 2 (CHRDL2); assay: compounds binding chordin-like 2 – biochemical, small-molecule microarray, 635 nm fluorescence, primary screen (AID 1126); details: fluorescence 635 nm, higher = more signal;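 also: printed compound slides probed with Chrdl2 protein at 4 µg/mL for 1 h at 4 C; score merges 667 nm emission intensity with signal to noise over three replicate slides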
[18] = molecular target: Concanavalin-A (Canavalia ensiformis) (UniProt P02866); assay: compounds binding concanavalin A lectin – biochemical, small-molecule microarray, Alexa647 label, 635 nm, artefact control for SMM control protein annotation, primary screen (AID 1127); details: ConA-A647 binding fluorescence, higher = more signal;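 also: z combines 667 nm emission intensity with signal-to-noise across three replicate slides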
Concanavalin-A (Canavalia ensiformis), sequence (P02866 whole entry, looked up): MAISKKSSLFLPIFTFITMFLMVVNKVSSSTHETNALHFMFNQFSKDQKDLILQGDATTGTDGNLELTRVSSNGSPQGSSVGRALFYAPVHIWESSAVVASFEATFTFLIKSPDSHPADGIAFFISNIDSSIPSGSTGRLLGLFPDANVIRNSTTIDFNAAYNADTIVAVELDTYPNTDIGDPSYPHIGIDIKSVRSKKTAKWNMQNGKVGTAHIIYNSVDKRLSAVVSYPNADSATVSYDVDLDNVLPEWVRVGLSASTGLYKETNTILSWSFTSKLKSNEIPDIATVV

| SMILES | composite z-score [1] | z-score [2] | composite z-score [3] | composite z-score [4] | composite z-score [5] | composite z-score [6] | composite z-score [7] | composite z-score [8] | composite z-score [9] | composite z-score [10] | composite z-score (Albumin (Bos taurus)) | composite Z-score [11] | composite z-score [12] | composite z-score [13] | composite z-score [14] | composite z-score [15] | composite z-score [16] | composite z-score (Sam68 (KHDRBS1)) | composite z-score [17] | composite z-score [18] |
| --- | --- | --- | --- | --- | --- | --- | --- | --- | --- | --- | --- | --- | --- | --- | --- | --- | --- | --- | --- | --- |
| COc1ccc([Si](C)(C)[C@H]2[C@H](CC(=O)N(CCO)Cc3ccccc3)O[C@@]3(C(=O)N(C)c4c(Br)cc(C)cc43)[C@@H]2C)cc1 | 0.926 | -4.28 | 1.12 | -0.763 | 0.973 | -0.176 | -0.154 | -0.291 | 0.491 | 0.572 | 0.509 | -0.324 (inactive) | -0.0072 | -0.179 | 0.731 | 1.07 | 0.0123 | 0.995 | 1.27 | 0.652 |
| CCC1=C2CN(Cc3ccccc3)[C@@H](C(=O)Cc3ccccc3)C2C=CCC1 (stereo not given in full) | 1.4 | -0.618 | 0.133 | -0.0133 | -0.429 | -0.124 | -0.211 | -0.185 | 0.0878 | 0.0601 | 0.912 | -0.496 (inactive) | 0.0293 | -0.149 | 0.679 | 1.58 | -0.186 | 0.169 | -0.263 | 0.351 |
| C=CCN1Cc2ccccc2[C@@H]2OC(c3ccc(OCCCO)cc3)=N[C@]2(CC=C)C1=O | 0.139 | -1.43 | 0.718 | 0.698 | -0.0856 | 0.128 | 0.0469 | 0.634 | 2.02 | 2.04 | -0.187 | 1.79 (inactive) | 0.43 | 0.147 | 0.544 | 3.16 | 0.585 | 1.22 | 1.44 | 1.1 |
| COc1ccc([Si](C)(C)[C@@H]2[C@@H](CCO)O[C@]3(C(=O)N(Cc4ccccc4)c4ccc(N5C(=O)c6cccc7cccc5c67)cc43)[C@H]2C)cc1 | -0.432 | -4.17 | -0.558 | 0.991 | 0.836 | -0.251 | -0.237 | 0.2 | -0.697 | 0.0366 | 0.511 | 0.708 (inactive) | -0.146 | -0.155 | -0.0746 | 1.25 | -0.3 | -0.239 | -0.215 | 1.01 |
| CCOC(=O)C[C@H]1[C@H](OC(=O)Cc2ccc3c(c2)OCO3)[C@@H](NC(=O)C2CCCCC2)c2cc(OCCCO)ccc2N1C(=O)c1ccccc1 | 0.232 | -0.509 | -0.684 | 0.379 | 0.389 | -0.1 | -0.147 | -0.272 | 0.653 | 0.262 | 0.869 | 0.394 (inactive) | -0.0647 | -0.14 | 0.112 | 0.469 | 0.124 | 0.249 | -0.311 | 0.833 |
| CC(C)C(O)C1C=CC2C(=O)N(c3ccccc3)C(=O)C2N1Nc1ccccc1 (stereo not given) | 1.5 | -0.831 | 0.138 | 1.71 | 0.325 | 0.0324 | -0.156 | 1.32 | 1.1 | 1.23 | 0.938 | -0.221 (inactive) | 0.228 | -0.131 | 0.698 | 3.02 | 0.281 | 1.31 | -0.235 | 0.966 |
| C=CCNC(=O)[C@@H]1[C@H]2C(=O)O[C@H](c3ccccc3)[C@H](c3ccccc3)N2[C@H](c2ccc(OCCO)cc2)[C@@]12C(=O)N(C(=O)OCCOC)c1ccc(C#Cc3ccc(OC)cc3)cc12 | 1.01 | -1.14 | 0.399 | 1.6 | 0.169 | -0.27 | -0.291 | -0.272 | 0.229 | 1.22 | 0.645 | -0.116 (inactive) | 0.182 | -0.151 | 0.402 | 1.39 | 0.78 | 1.3 | 0.151 | 1.14 |
| COc1cc2c(cc1O)C=[N+](Cc1sc3ccccc3c1Cl)CC2 | -0.429 | -1.57 | 0.324 | -0.0659 | 0.0401 | -0.0403 | -0.0626 | 0.162 | 0.25 | 0.252 | 0.606 | 0.0375 (inactive) | -0.0546 | -0.0658 | 0.742 | 0.491 | 0.361 | -0.291 | 0.496 | 0.968 |
| [N-]=[N+]=Nc1ccccc1C[C@]1(C(=O)NCC(O)CO)COC(c2ccc(OCCCO)cc2)=N1 (stereo not given in full) | 0.776 | -0.677 | -0.314 | 1.32 | 0.37 | -0.132 | 0.275 | -0.236 | 2.01 | -0.633 | 0.407 | 0.371 (inactive) | 0.0339 | -0.0482 | 0.753 | 2.09 | 0.282 | -0.206 | -1.21 | 0.832 |
